Among all 64,000 compounds or so, about 2,200 (3.4%) were called active. Many of the other results were omitted from the sample, so actives are more common in it than they were. Values without a mark were called inactive.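 Rule for the calls: active = calcium fluorescence response, raw or row-and-column corrected B-score, differing from the plate sample mean either way at a set confidence level, mostly lower; inactive = the rest.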

Chain of Muscarinic acetylcholine receptor M1 (Rattus norvegicus) (P08482 whole entry, looked up): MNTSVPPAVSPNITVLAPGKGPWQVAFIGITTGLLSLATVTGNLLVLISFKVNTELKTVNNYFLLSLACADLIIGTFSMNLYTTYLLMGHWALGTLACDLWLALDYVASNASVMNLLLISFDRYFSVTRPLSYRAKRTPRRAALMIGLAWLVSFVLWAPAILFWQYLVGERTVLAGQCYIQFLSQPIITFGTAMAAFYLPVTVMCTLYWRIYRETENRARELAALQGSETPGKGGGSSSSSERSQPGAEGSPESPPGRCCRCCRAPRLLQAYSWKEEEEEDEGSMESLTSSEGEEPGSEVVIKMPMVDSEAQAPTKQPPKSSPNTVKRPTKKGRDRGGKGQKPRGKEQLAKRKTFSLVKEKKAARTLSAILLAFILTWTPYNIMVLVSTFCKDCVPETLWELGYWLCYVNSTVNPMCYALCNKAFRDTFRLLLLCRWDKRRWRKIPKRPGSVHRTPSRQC

This assay concerns the target Muscarinic acetylcholine receptor M1 (Rattus norvegicus) (UniProt P08482). Nature of the assay: blocks the rat M1 muscarinic receptor response to acetylcholine (AID 628). The note with it: CHO-M1 cells, Fluo-4 calcium, ACh EC80 antagonist mode; at 10 µM; active compounds read low.
In the case of `COc1ccc(-c2nc3n(c2Br)CCC3)cc1`, the B-score was 0.807.

As for `CCOC(=O)N1CCN(C(=O)C2CCN(S(C)(=O)=O)CC2)CC1`, the B-score was -0.427. Then `CCCCNc1nc2c(c(=O)n(C)c(=O)n2C)n1Cc1cccc(OC)c1`, with -0.0697; and `COC(=O)C1=C(C)Nc2ncnn2C1c1ccco1` (stereo not drawn), with 0.342; and `Cc1cc(C)n(-c2nc(SCC(=O)N3CCCC3)c3c4c(sc3n2)CCCC4)n1`, with -2.83 (active).

Consider `COC(=O)c1c(NC(=O)CCN2CCOCC2)sc2c1CCCC2`, for which the B-score was 0.415. Turning to `O=C(Nc1cccc(C(=O)N2CCCC2)c1)c1ccccc1`, the B-score was 0.0406. For `CCOc1ccccc1N=C1NC(=O)CS1`, the B-score was 0.266. In the case of `CCOC(=O)Cn1c2c(c(-c3ccccc3OC)cc1=O)CCCC2`, the B-score was -0.0571. Next, `Cc1ccsc1-c1nc(CSCC(=O)NCCN2CCCC2)c(C)o1`: -4.42 (active). For `CCn1c(=N)n(CC(=O)c2cccc(OC)c2)c2ccccc21`, the B-score is -6.64 (active). Next, `O=C(CSc1nnc2scc(-c3ccc(F)cc3)n12)NCc1ccco1`: -0.509; `Cc1cc(=O)oc(C)c1C(=O)NCc1ccc(F)cc1`: -0.775; `CCOC(=O)C(C(=O)OCC)C(C#N)c1ccccc1` (stereo not drawn): 0.000361. Then `CCOC(=O)N1CCC(Nc2c(NCCN3CCN(c4cccc(Cl)c4)CC3)c(=O)c2=O)CC1`, with 0.00829. Consider `Cc1ccc(N2CCN(S(=O)(=O)c3ccc(F)cc3)CC2)c(C)c1`, for which the B-score is 1.98 (active).

Regarding `Cc1ccc(Cn2c(NC(=O)c3ccco3)nc3ccccc32)cc1`, the B-score is 0.141. For the molecule `COc1cc(-c2nc(S(=O)(=O)c3ccc(Cl)cc3)c(N(C)C)o2)cc(OC)c1OC`, the B-score is 0.

On to `COc1cc(C(=O)Nc2oc(-c3ccccc3)c(-c3ccccc3)c2C#N)cc(OC)c1OC`, for which the B-score is -0.934. Next, `Cc1[nH]c2ccccc2c1C(=O)CSCC(=O)O`: -0.627; `O=C(NCC(F)(F)F)Nc1nnc(C(F)(F)F)s1`: -1.96 (active); `Cc1ccc(S(=O)(=O)N2CCC(N3CCCCCC3)CC2)cc1`: -0.781. In the case of `COc1ccc(C(=O)NCCc2ccc(S(N)(=O)=O)cc2)cc1OC`, the B-score was -0.216. Then `O=C(CSc1nc2ccccc2[nH]1)c1cccs1`, with 0.722; and `N#Cc1c2c(c(N3CCN(CCO)CC3)n3c1nc1ccccc13)CCCC2`, with -0.206; and `COc1ncnc2c1N=C1CC(C)(C)CC(N)=C1S2`, with -3.02 (active). Then `O=C(Nc1ccncc1)c1cc2ccccc2o1`, with 1.08; and `CN1CCN(c2ccc(NC(=O)COc3ccc(Cl)cc3Cl)cc2)CC1`, with -3.05 (active).

As for `CCC1C(C#N)=C(SC)NC2=C1C(=O)CC(C)(C)C2` (stereo not drawn), the B-score is -0.0322. Then `Cc1ccc(S(=O)(=O)Nc2ccccc2CNc2c(C)n(C)n(-c3ccccc3)c2=O)cc1`, with 0.193; and `CCN1CCN(c2c(Cl)cccc2NC(=O)c2ccc(Br)o2)CC1`, with -6.97 (active); and `CCOC(=O)c1c(NC(=O)c2ccc(Br)o2)sc2c1CCCC2`, with 0.689. Then `Cc1c(NC(=O)C(C)OC(=O)c2cc3c4ccccc4n(C)c3s2)c(=O)n(-c2ccccc2)n1C` (stereo not drawn), with 0.392; and `CC(C)Oc1ccc(C2NC(=O)NC2=O)cc1` (stereo not drawn), with -0.129.

In the case of `Cc1noc(C)c1S(=O)(=O)NCCc1ccc(S(N)(=O)=O)cc1`, the B-score was 0.287.

Consider `Cc1nc(NCCN)c(C#N)c2c1COC(C)(C)C2`, for which the B-score is 0.614. Next, `O=C(Nc1ccccc1F)C1C2C=CC3(O2)C1C(=O)N(c1cccnc1)C3C(=O)NC1CCCCC1` (stereo not drawn): 0.728; `CCCN1C2=C(C(=O)CCC2)C(c2ccc(O)c(Br)c2)C2=C1CCCC2=O`: 0.273. Next, `Cn1c(-c2ccc(F)cc2)cnc1SCC(=O)NCc1ccco1`: 0.325; `COc1ccc(CCNC(=O)CCn2c(=O)oc3ccccc32)cc1OC`: 0.0532. Turning to `CN1CCN(CC(=O)Nc2sc3c(c2C#N)CCC(C(C)(C)C)C3)CC1` (stereo not drawn), the B-score is -2.38 (active).

On to `CCOC(=O)c1cccc(NC(=O)C2CCCN(S(=O)(=O)c3cnc[nH]3)C2)c1` (stereo not drawn), for which the B-score is 0.994.

`CSc1nnc2c(n1)OC(c1ccsc1)N(C(C)=O)c1ccccc1-2` (stereo not drawn): the B-score is -8.49 (active). Then `Cc1ccc(C)n1-c1ccncc1`, with -0.0105; and `CC(=O)Nc1ccc(-c2cn3cccnc3n2)cc1`, with -0.0342.

In the case of `CCOC(=O)N1CCC(NC(=O)c2ccc3nc(N4CCOCC4)sc3c2)CC1`, the B-score is 0.0825. As to `CCOC(=O)N1CCC(NC(=O)c2cnn3ccccc23)CC1`, the B-score was 0.733. Then `CCC(c1nnnn1C1CCCC1)N(Cc1cccs1)Cc1cc2cccc(C)c2[nH]c1=O` (stereo not drawn), with 1.98 (active). Regarding `Cc1ccc(-n2nc3cc(Cl)c(NC(=O)c4ccco4)cc3n2)cc1`, the B-score is 0.0365.

Turning to `CCn1c(=N)c(C(=O)NCCCOC)cc2c(=O)n3cccc(C)c3nc21`, the B-score was -0.808. For `O=C(NC1=NCCS1)c1ccc(Cl)s1`, the B-score was -2.35 (active). Next, `CC(C)OCCCNc1nc2c(c(=O)n(Cc3ccccc3F)c(=O)n2C)n1C`: -0.366; `COCCNCCOCCOc1cccc(OC)c1`: 0.826. Next, `N=c1c2c3c(sc2ncn1N)CCCCC3`: 1.08; `O=C(C1CC1)N1CCN=C1SCc1ccc(Cl)cc1`: 0.588; `CCOc1cc(S(=O)(=O)NCc2ccc3c(c2)OCO3)ccc1F`: 0.637. Then `COc1cc(Cl)c(C)cc1NC(=O)CSc1nnc(-c2ccco2)n1CC(C)C`, with -3.28 (active); and `CC[C@]1(O)C[C@@H]2CN(CCc3c([nH]c4ccccc34)[C@@](C(=O)OC)(c3cc4c(cc3OC)N(C)[C@H]3[C@@](O)(C(=O)OC)[C@H](OC(C)=O)[C@]5(CC)C=CCN6CC[C@]43[C@@H]65)C2)C1`, with -0.431.

As to `O=C(O)CN(Cc1ccco1)S(=O)(=O)c1ccccc1`, the B-score was 0.346. Next, `COC(=O)c1cc(OC)c(OC)cc1NC(=O)C1CCCO1` (stereo not drawn): -0.418; `N#Cc1c2c(c(-c3ccccc3)[nH]c1=O)CCCC2`: -0.0345. Next, `O=C(c1cccs1)N1CCCC(c2nc(-c3ccc(F)cc3)no2)C1` (stereo not drawn): -1.27; `CCCN1CCN(CCCNC(=O)CN2C(=O)COc3ccccc32)CC1`: 0.138.

Source of the values: PubChem BioAssay AID628 (Vanderbilt High Throughput Screening Facility, 2007).
